Assays:
Test in all cases: DAPPL (digital affinity profiling via proximity ligation, sequencing); 10 mM Tris-HCl pH 7.5, 50 mM NaCl, 1 mM DTT, 4% glycerol, room temperature, 30 min; GST-TFs on glutathione beads, 16-mer random dsDNA library, 0.1% formaldehyde crosslink after washing; high values mean tight binding
Details in all cases: protein: recombinant; tags: N-terminal GST; dsDNA, one strand shown
ELK1 = target: T1, ELK1 (Homo sapiens, UniProt P19419 1-428)
T1 sequence: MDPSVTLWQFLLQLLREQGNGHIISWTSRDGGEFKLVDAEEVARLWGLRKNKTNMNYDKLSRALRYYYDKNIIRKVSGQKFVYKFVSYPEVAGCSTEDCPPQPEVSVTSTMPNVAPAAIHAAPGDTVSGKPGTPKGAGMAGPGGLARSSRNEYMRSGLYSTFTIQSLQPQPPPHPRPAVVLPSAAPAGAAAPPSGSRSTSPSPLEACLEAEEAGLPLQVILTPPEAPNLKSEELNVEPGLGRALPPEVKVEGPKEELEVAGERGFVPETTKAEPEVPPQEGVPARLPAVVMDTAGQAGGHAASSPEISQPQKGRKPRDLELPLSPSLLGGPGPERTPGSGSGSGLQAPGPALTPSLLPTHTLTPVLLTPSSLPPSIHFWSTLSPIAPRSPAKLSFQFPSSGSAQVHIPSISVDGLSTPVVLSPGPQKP
In short: (§1)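 Yeast served to express human transcription factors as GST fusions, which were then captured on glutathione beads and labelled with DNA barcodes. Pooled with a tag-only sample, they were incubated with 200 nmole of a 16-mer random double-stranded DNA library for 30 min at room temperature in Tris/NaCl/DTT/glycerol buffer, washed, crosslinked with 0.1% formaldehyde, ligated by proximity, amplified by PCR and sequenced. Dividing each hexamer's read frequency for a factor by its frequency for the tag-only sample gives the binding signal.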

ERG = target: T2, ERG (Homo sapiens, UniProt P11308 1-479)
T2 sequence: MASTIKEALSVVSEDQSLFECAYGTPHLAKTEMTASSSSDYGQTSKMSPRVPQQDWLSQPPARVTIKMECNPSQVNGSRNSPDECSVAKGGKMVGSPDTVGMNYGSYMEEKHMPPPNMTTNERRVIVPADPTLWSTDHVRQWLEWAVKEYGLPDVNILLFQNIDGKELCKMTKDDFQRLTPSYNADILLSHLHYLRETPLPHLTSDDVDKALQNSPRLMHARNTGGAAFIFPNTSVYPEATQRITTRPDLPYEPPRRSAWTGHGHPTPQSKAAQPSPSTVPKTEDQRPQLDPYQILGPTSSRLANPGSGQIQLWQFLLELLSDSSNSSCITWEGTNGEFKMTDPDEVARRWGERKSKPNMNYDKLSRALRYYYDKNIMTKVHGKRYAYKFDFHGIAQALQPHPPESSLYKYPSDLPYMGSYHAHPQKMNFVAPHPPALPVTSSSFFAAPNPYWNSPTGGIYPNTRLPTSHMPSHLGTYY
In short: as §1

EHF = target: T3, EHF (Homo sapiens, UniProt Q9NZC4 1-300)
T3 sequence: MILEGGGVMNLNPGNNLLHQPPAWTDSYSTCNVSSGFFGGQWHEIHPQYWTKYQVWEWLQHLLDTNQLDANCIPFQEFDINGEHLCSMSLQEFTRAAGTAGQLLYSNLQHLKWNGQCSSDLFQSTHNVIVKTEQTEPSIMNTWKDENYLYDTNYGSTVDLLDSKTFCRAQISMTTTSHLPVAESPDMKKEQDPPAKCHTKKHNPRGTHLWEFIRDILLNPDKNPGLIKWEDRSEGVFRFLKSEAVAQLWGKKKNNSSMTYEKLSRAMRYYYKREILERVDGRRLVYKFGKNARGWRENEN
In short: as §1

SPI1 = SPI1 (Homo sapiens, UniProt P17947 1-270)
In short: as §1

SPIB = SPIB (Homo sapiens, UniProt Q01892 1-262)
Chain of SPIB (Q01892 whole entry): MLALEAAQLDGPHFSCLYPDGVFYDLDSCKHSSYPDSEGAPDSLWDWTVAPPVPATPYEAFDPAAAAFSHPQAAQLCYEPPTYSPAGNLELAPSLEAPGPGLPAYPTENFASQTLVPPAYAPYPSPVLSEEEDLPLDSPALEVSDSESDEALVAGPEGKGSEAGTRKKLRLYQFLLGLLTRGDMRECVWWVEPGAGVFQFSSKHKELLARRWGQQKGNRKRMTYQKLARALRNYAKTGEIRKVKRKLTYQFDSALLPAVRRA
In short: as §1

SPIC = target: T4, SPIC (Homo sapiens, UniProt Q8N5J4 1-248)
T4 sequence: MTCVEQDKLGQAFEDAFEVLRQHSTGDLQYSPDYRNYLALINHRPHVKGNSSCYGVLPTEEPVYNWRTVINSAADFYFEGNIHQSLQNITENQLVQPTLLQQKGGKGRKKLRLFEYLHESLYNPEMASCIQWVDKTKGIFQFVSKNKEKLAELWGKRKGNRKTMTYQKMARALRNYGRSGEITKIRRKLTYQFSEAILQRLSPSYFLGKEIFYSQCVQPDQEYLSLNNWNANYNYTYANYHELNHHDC
In short: as §1

ELF4 = ELF4 (Homo sapiens, UniProt Q99607 1-663)
Chain of ELF4 (Q99607 whole entry): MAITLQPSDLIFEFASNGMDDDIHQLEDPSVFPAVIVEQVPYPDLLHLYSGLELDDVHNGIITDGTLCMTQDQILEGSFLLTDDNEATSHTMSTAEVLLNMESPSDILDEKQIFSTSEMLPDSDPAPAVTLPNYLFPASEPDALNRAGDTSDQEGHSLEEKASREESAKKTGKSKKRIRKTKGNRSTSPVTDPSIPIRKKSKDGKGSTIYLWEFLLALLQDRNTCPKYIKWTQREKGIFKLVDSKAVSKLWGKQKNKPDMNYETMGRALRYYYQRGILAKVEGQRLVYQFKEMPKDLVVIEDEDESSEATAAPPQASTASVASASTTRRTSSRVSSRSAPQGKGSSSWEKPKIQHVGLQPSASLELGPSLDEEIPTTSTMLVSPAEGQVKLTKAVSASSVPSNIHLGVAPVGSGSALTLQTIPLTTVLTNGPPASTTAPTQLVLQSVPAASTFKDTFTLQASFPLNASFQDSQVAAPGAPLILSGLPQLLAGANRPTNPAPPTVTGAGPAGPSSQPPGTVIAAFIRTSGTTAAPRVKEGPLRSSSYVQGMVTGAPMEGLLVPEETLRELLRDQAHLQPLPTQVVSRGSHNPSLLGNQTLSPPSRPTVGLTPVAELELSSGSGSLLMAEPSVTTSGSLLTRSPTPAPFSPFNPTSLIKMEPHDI
In short: as §1

ELK4 = target: T5, ELK4 (Homo sapiens, UniProt P28324-2 1-405)
T5 sequence: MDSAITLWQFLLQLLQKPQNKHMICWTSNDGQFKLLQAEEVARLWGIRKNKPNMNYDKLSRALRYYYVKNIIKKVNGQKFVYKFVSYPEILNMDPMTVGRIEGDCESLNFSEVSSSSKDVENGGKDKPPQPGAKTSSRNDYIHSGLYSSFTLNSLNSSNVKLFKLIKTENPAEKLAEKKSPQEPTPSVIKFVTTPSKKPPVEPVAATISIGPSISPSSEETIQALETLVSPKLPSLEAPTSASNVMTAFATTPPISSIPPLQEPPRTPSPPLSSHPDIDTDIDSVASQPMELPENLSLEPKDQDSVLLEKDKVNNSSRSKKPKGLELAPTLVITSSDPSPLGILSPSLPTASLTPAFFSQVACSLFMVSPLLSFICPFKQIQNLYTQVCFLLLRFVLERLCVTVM
In short: as §1

ETV2 = target: T6, ETV2 (Homo sapiens, UniProt O00321 1-342)
T6 sequence: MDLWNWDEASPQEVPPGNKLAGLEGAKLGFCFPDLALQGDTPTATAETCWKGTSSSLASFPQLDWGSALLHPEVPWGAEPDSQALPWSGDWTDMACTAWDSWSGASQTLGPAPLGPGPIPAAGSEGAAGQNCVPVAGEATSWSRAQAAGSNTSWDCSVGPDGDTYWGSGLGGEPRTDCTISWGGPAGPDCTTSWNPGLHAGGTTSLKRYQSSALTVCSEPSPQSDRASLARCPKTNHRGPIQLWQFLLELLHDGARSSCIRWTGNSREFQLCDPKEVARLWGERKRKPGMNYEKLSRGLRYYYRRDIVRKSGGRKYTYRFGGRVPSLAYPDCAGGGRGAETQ
In short: as §1

ELF3 = target: T7, ELF3 (Homo sapiens, UniProt P78545 1-371)
T7 sequence: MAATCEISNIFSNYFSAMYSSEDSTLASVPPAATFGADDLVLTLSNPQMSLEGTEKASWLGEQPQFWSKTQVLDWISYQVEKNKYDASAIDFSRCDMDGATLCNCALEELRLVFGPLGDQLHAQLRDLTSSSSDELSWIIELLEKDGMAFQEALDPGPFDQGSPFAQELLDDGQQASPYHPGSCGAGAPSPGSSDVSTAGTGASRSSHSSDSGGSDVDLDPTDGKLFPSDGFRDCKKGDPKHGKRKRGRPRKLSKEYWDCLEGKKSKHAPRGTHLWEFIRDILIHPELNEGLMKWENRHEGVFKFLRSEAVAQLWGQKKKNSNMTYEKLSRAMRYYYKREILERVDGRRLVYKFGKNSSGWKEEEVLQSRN
In short: as §1

ERF = target: T8, ERF (Homo sapiens, UniProt P50548 1-548)
T8 sequence: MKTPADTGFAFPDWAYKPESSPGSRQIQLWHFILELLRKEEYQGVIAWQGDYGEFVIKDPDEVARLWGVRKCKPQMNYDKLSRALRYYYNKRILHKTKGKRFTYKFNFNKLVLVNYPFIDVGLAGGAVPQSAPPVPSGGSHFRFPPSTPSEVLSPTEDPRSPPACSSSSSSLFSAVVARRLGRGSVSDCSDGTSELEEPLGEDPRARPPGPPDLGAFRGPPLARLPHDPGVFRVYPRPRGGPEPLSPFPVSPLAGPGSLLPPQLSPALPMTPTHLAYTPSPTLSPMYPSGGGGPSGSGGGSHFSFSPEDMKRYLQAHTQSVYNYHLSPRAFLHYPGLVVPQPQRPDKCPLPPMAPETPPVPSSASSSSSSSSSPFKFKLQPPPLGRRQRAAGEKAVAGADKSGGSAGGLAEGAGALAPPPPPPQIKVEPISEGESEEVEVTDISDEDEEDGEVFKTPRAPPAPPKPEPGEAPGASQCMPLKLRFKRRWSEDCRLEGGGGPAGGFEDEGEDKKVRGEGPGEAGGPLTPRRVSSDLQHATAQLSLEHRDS
In short: as §1

ETV3L = target: T9, ETV3L (Homo sapiens, UniProt Q6ZN32 1-361)
T9 sequence: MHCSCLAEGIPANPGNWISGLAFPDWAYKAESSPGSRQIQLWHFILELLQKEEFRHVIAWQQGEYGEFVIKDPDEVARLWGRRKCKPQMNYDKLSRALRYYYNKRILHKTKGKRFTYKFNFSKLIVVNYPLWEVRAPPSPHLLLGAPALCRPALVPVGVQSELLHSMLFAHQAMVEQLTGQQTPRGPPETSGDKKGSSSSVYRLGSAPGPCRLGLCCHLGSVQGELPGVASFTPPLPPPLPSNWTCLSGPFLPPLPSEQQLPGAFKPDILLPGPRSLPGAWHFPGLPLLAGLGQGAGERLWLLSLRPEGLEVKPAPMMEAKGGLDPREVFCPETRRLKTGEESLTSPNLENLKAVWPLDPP
In short: as §1

ETV7 = target: T10, ETV7 (Homo sapiens, UniProt Q9Y603 1-341)
T10 sequence: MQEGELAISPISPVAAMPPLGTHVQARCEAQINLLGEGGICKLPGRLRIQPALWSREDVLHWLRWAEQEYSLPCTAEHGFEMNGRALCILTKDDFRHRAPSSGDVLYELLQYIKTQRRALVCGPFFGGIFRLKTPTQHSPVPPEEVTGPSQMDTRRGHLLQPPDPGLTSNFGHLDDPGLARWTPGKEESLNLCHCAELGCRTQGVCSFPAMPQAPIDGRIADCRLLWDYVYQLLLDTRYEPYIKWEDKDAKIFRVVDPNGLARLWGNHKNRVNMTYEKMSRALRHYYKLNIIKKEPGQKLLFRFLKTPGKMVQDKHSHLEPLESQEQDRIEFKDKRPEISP
In short: as §1

ETV3 = target: T11, ETV3 (Homo sapiens, UniProt P41162-2 1-143)
T11 sequence: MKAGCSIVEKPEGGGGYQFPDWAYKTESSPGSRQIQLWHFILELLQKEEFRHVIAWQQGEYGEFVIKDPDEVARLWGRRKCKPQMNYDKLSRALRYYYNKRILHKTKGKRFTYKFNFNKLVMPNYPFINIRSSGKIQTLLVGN
In short: as §1

ETV6 = ETV6 (Homo sapiens, UniProt P41212 1-452)
Chain of ETV6 (P41212 whole entry): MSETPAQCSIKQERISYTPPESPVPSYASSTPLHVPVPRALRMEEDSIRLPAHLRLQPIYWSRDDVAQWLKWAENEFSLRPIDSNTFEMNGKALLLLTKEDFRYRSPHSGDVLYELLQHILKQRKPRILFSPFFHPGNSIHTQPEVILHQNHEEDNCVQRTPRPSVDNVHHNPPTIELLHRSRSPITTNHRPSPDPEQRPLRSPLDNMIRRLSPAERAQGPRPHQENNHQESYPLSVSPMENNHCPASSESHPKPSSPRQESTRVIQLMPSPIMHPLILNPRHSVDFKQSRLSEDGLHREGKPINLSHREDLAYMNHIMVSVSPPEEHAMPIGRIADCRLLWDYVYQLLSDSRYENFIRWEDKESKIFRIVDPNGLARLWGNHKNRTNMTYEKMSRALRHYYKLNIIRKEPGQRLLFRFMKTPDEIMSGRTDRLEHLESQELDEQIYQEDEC
In short: as §1

GCCCCG
binding signal (ELK1): 1.07 fold enrichment (6-mer frequency, TF over GST control)
binding signal (ERG): 1.06 fold enrichment (6-mer frequency, TF over GST control)
binding signal (EHF): 1.01 fold enrichment (6-mer frequency, TF over GST control)
binding signal (SPI1): 1.08 fold enrichment (6-mer frequency, TF over GST control)
binding signal (SPIB): 1.16 fold enrichment (6-mer frequency, TF over GST control)
binding signal (SPIC): 1.13 fold enrichment (6-mer frequency, TF over GST control)
binding signal (ELF4): 1.09 fold enrichment (6-mer frequency, TF over GST control)
binding signal (ELK4): 1.13 fold enrichment (6-mer frequency, TF over GST control)
binding signal (ETV2): 1.06 fold enrichment (6-mer frequency, TF over GST control)
binding signal (ELF3): 1.08 fold enrichment (6-mer frequency, TF over GST control)
binding signal (ERF): 1 fold enrichment (6-mer frequency, TF over GST control)
binding signal (ETV3L): 1.03 fold enrichment (6-mer frequency, TF over GST control)
binding signal (ETV7): 1.06 fold enrichment (6-mer frequency, TF over GST control)
binding signal (ETV3): 1.15 fold enrichment (6-mer frequency, TF over GST control)
binding signal (ETV6): 1.09 fold enrichment (6-mer frequency, TF over GST control)

Source: paper PMC7862700, “An all-to-all approach to the identification of sequence-specific readers for epigenetic DNA modifications on cytosine”
